Potency and affinity values are given separately. Inconclusive results are not listed. Activity calls are given as the source filed them.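 The calls were made as follows: active = compounds lowering the FRET ratio whose fitted half-maximal concentration is at most twice their top tested dose; inconclusive = flat partial drop between 30 and 70 percent, or bad fit; inactive = the rest.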
Each compound was assayed against Voltage-dependent L-type calcium channel subunit alpha-1D (Homo sapiens) (UniProt Q01668) (assay: inhibitors of CaV1.3 ICDI-IQ binding, dose response, cell-based, HEK293, YFP-IQ/CFP-ICDI FRET, cherry-picks (AID 1053205)). Details: HEK293 YFP-IQ/CFP-ICDI FRET ratio, 10 min; series mostly up to 35 µM.
Voltage-dependent L-type calcium channel subunit alpha-1D (Homo sapiens), sequence (Q01668 whole entry, looked up): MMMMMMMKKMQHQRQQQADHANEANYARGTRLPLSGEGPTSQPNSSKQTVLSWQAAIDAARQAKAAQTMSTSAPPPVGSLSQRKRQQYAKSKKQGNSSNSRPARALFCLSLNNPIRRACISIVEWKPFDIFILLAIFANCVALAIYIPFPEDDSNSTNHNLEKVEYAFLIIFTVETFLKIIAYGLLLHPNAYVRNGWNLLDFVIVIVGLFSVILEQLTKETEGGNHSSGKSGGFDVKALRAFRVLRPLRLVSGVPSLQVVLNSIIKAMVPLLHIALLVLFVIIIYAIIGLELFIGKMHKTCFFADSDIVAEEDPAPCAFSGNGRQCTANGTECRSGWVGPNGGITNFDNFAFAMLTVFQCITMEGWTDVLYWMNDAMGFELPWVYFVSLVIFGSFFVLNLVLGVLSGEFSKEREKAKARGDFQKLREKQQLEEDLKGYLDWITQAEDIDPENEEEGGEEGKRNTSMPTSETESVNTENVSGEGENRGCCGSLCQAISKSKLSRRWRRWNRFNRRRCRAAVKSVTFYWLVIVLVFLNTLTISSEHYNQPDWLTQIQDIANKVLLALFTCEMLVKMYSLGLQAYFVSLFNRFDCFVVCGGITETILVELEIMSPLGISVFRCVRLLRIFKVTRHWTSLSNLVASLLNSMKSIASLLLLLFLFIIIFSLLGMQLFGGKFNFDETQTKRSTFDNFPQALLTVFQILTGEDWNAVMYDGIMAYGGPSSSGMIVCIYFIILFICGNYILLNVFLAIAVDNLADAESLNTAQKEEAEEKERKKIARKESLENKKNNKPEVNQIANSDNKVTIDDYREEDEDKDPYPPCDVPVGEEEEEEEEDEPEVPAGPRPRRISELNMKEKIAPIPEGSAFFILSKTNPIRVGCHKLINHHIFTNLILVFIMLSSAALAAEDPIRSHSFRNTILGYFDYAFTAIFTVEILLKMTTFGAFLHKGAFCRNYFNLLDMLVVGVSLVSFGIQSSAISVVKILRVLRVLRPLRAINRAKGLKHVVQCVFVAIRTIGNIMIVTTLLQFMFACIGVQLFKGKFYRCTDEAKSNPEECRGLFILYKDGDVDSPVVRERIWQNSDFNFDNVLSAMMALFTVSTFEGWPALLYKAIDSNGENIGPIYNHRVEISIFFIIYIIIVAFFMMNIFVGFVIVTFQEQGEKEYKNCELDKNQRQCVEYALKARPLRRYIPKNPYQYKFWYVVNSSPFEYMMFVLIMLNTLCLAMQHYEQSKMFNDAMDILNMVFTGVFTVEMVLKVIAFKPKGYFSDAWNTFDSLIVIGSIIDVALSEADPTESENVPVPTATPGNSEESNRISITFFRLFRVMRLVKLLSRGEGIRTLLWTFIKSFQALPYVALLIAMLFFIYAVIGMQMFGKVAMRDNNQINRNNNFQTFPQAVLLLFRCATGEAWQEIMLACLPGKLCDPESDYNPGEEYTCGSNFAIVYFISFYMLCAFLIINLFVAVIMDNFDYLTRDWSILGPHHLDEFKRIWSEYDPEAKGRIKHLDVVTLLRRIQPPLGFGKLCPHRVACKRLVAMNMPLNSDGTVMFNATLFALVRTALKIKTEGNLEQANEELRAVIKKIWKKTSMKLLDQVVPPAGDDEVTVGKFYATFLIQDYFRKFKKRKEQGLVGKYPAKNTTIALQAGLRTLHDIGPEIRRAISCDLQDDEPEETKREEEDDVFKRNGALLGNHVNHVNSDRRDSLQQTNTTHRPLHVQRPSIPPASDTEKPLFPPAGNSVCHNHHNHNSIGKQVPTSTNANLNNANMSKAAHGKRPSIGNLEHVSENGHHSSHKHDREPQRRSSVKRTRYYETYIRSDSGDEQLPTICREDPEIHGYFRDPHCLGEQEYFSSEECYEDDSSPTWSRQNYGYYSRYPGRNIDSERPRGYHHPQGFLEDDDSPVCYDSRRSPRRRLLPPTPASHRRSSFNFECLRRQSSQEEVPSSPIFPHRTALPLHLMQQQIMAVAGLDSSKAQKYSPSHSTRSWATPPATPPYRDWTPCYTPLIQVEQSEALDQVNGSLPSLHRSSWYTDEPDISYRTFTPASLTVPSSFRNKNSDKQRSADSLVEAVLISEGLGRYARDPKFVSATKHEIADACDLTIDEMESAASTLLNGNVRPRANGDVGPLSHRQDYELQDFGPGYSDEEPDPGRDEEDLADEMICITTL

outcome, inactive:
COc1ccc(C2CC(c3cccs3)=NN2c2nc(C)c(C(C)=O)s2)cc1OC (configuration not stated)
CNNC(=S)NC1CC2CC1C1C=CCC21 (configuration not stated)
c1ccc(-c2cn3nc4c(nc3n2)CCCC4)cc1
CCOc1ccc(C(=O)c2cc3ccc(O)cc3oc2=O)cc1
S=C(NCC1CCCO1)N1CCN(Cc2ccccc2Cl)CC1 (configuration not stated)
Nc1ccc(C#Cc2ccc3c(=O)c4ccccc4oc3c2)cc1
CC1CCN(C(=O)COc2cccc3c2CCN(Cc2ccccc2)C3=O)CC1
N#Cc1ccc(OCC(=O)OCC(=O)N2CCc3ccccc32)cc1
CC(=O)N=c1c(C#N)cc2c(=O)n3ccccc3nc2n1CCCOC(C)C
O=C(O)C1=CC[C@@H](c2ccc(Cl)cc2)N(S(=O)(=O)c2ccc(Cl)cc2)[C@H]1c1ccc(F)cc1
Nc1cccc2c1C(=O)N(c1ccccc1)C2=O
Cc1ccc2c(c1)N(C(=O)CCC(=O)NCCCN1CCOCC1)CC(C)O2 (configuration not stated)
Cc1ccc(S(=O)(=O)c2cc3c(=O)n4ccccc4nc3n(C)c2=N)cc1
O=C1CCc2cc(S(=O)(=O)NC(Cc3ccccc3)C(=O)NCCC3=CCCCC3)ccc2N1 (configuration not stated)
Cc1cc(C)nc(SCC(=O)Nc2ccc(S(=O)(=O)Nc3onc(C)c3C)cc2)n1
Cc1cc(-n2c(=O)c(C#N)cc3c(=O)n4ccccc4nc32)no1
O=C(O)c1cccc(Nc2nc(-c3cc4ccccc4oc3=O)cs2)c1
C[C@H](NC(=O)c1nc[nH]c1C(=O)N[C@@H](Cc1ccccc1)C(=O)OC(C)(C)C)C(=O)OCc1ccccc1
Clc1ccccc1C1=CC(c2ccco2)n2ncnc2N1 (configuration not stated)
CCOC(=O)C(NC(=O)c1ccccc1)(OCC1(CC)COC1)C(F)(F)F (configuration not stated)
O=C(CCc1c[nH]c2ccccc12)OCC(=O)c1ccccc1
CCCCCCSc1cc(-c2nc3cc(C)ccn3c2NCCCC)ccc1OC
Cc1c(C(=O)NCc2ccc3c(c2)OCCO3)sc(=O)n1Cc1ccccc1F
CCn1c(=NC(=O)CSC(C)=O)sc2cc(OC)ccc21
Cc1c(C(=O)NCc2ccc(Cl)c(Cl)c2)sc(=O)n1Cc1cccc(F)c1
N#Cc1ccc(/C=C\c2nccc3c2[nH]c2ccccc23)cc1
Clc1cccc(CN2CCN(Cc3nc(CCc4ccccc4)no3)CC2)c1
COCCNC(=S)N/N=C/c1ccc(-c2ccc([N+](=O)[O-])cc2)o1
Cc1ccc(S(=O)(=O)CCC(=O)OCC(=O)Nc2cccc(S(=O)(=O)N3CCCCC3)c2)cc1
COc1ccc(C[C@H]2CN3C(=NC[C@@H]3Cc3ccccc3)N2CCNC(=O)CCC2CCCCC2)cc1
COc1ccc(-[n+]2c(C)cc(/C=C3\Sc4ccccc4N3C)cc2C)cc1
CCC(=O)NCCCNc1nc2c(C)cccc2cc1C#N
N#C/C(=C\c1ccco1)C(=O)Nc1cccc2ncccc12
COCCCOc1cc(NCc2ccccc2)c2ncn(C(C)C)c2c1
C/C(=N\NC(=O)CC#N)c1cc2ccc(O)cc2oc1=O
NC(=O)c1cc([N+](=O)[O-])ccc1NCc1cccnc1
Cn1cnc(S(=O)(=O)Nc2ccc(OC(F)(F)F)cc2)c1

From PubChem BioAssay AID1053205 (Broad Institute, 2014)
